Measurements reported in PubChem BioAssay AID602144 (Vanderbilt Specialized Chemistry Center, 2011).
Unmarked numbers belong to inactive results. The source made the active and inactive calls. Rule as the data show it: active = remaining activity below about 50%; inactive = the rest.

target: Phospholipase D1 (Homo sapiens) (UniProt Q13393); experiment: cellular phospholipase D1 activity inhibition – Calu-1 cells, single concentration (AID 602144); settings: cellular PLD1 activity, active compounds read low;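 also: tested at 200 nM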
Sequence (Q13393 whole entry, looked up): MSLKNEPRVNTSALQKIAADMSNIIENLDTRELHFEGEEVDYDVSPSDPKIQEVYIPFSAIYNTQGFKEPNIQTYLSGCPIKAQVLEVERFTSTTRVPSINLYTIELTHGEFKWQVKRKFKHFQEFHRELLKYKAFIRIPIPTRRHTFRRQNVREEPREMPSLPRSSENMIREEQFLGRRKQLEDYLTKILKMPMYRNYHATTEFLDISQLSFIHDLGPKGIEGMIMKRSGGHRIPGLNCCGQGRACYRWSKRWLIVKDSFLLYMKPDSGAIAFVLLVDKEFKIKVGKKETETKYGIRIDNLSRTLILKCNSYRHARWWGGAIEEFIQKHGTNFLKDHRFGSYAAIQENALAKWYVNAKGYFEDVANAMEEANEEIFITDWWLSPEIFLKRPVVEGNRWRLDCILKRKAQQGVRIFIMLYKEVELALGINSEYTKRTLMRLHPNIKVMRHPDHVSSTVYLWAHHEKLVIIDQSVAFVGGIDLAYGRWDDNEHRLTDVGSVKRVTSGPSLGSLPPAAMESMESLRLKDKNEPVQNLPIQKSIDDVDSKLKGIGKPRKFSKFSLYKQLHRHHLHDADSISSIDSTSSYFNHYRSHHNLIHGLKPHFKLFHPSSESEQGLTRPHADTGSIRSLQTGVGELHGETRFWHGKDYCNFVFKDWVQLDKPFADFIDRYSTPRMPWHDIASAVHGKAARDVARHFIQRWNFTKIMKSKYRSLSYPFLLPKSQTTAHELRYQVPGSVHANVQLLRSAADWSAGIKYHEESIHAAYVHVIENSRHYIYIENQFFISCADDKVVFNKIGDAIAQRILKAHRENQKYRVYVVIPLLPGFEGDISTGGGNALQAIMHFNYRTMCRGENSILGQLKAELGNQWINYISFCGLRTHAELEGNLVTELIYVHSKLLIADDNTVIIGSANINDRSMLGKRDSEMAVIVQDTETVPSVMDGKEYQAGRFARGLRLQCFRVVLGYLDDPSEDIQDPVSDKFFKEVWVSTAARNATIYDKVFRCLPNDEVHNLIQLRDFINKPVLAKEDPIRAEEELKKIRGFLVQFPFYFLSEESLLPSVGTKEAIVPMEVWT
Sequence (Q13393 whole entry, looked up): as above

**Q.** For `O=C(NCCN1CCC2(CC1)C(=O)NCN2c1ccccc1)c1cc2ccccc2s1`, which remaining activity is on record?
**A.** The remaining activity was 50.8%.

**Q.** Which remaining activity does the source give for `O=C(Cc1ccccc1Br)NCCN1CCC2(CC1)C(=O)NCN2c1cccc(F)c1` here?
**A.** Its remaining activity is 100%.

**Q.** For `O=C(CCCl)NCCN1CCC2(CC1)C(=O)NCN2c1cccc(F)c1`, which remaining activity is on record?
**A.** Its remaining activity is 75.7%.

**Q.** With `C[C@@H](CN1CCC2(CC1)C(=O)NCN2c1ccccc1)NC(=O)c1ccc2ccccc2c1` as the molecule, how does the remaining activity read?
**A.** Its remaining activity is 4.56% (active).

**Q.** Which remaining activity does the source give for `O=C(NCCN1CCC2(CC1)C(=O)NCN2c1cccc(F)c1)c1cc2cc(F)ccc2[nH]1` here?
**A.** The remaining activity was 44% (active).

**Q.** Which remaining activity does the source give for `O=C(NCCN1CCC2(CC1)C(=O)NCN2c1ccccc1)c1cnco1` here?
**A.** Its remaining activity is 98%.

**Q.** How did the remaining activity turn out when `O=C(NCCCCCCN1CCC2(CC1)C(=O)NCN2c1ccccc1)c1ccc2ccccc2c1` was run?
**A.** The remaining activity was 131%.

**Q.** For `O=C(c1ccc2ccccc2c1)N1CC(N2CCC3(CC2)C(=O)NCN3c2ccccc2)C1`, which remaining activity is on record?
**A.** The remaining activity was 82.4%.

**Q.** Which remaining activity does the source give for `O=C(NCCN1CCC2(CC1)C(=O)NCN2c1ccc(F)cc1)c1cc2cc(F)ccc2[nH]1` here?
**A.** The remaining activity was 48.1% (active).

**Q.** `O=C(NCCN1CCC2(CC1)C(=O)NCN2c1cccc(F)c1)C1CCCCC1` was tested. Which remaining activity did it give?
**A.** The remaining activity was 102%.
